In all, about 33,000 sequences were measured (“e-score”: median about -0.038, highest 2% from about 0.33 on). What follows is part of a selection rich in the highest values, with near analogues and random picks from the rest.
Each sequence was assayed against T1, GST-Rok-C97-191 (Bacillus subtilis subsp. subtilis str. …, UniProt O34857 97-191) (assay: protein binding microarray; Rok is a gene silencer of Bacillus subtilis; high values mean tight binding). Conditions: protein: recombinant; tags: GST (pTH5325, pDEST15-Magic modified); dsDNA, one strand shown.
T1 sequence: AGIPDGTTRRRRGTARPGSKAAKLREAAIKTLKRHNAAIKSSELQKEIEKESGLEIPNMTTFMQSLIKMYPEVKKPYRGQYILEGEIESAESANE
Outline: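 Every oligonucleotide joins a 25-mer constant primer to a 35-mer variable part drawn from a de Bruijn sequence of order 10, so each non-palindromic 8-mer appears at least 32 times and each palindromic 8-mer 16 times. The preference for every 8-mer is reported as a unitless, rank-based enrichment score (E-score). This score spans 0.5 for the most favored 8-mer to −0.5 for the most disfavored.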

AGGAGAAA was tested. Which binding signal did it give?
Its binding signal is 0.073 E-score.

How did the binding signal turn out when ACATGACC was run?
Its binding signal is 0.104 E-score.

With ATAGCTAC as the sequence, how does the binding signal read?
The binding signal was 0.31 E-score.

With CCATCGGG as the sequence, how does the binding signal read?
Its binding signal is -0.172 E-score.

With ATCGTTTG as the sequence, how does the binding signal read?
Its binding signal is -0.0549 E-score.

With GAAGATAA as the sequence, how does the binding signal read?
The binding signal was 0.224 E-score.

For ATACTCTC, which binding signal is on record?
Its binding signal is 0.0157 E-score.

For AATTATAT, which binding signal is on record?
The binding signal was 0.398 E-score.

For CCCATATC, which binding signal is on record?
The binding signal was -0.0677 E-score.

For ACGGGTAG, which binding signal is on record?
Its binding signal is 0.0714 E-score.

For CGAAAACA, which binding signal is on record?
The binding signal was 0.348 E-score.

How did the binding signal turn out when AGACCTGC was run?
The binding signal was -0.148 E-score.

For GATTTGTA, which binding signal is on record?
The binding signal was 0.176 E-score.

With GGCATACC as the sequence, how does the binding signal read?
The binding signal was 0.00482 E-score.

AGGCCGGA was tested. Which binding signal did it give?
Its binding signal is -0.102 E-score.

For CTCCCATC, which binding signal is on record?
The binding signal was -0.161 E-score.

With CTTATTTA as the sequence, how does the binding signal read?
Its binding signal is 0.184 E-score.

Which binding signal does the source give for AGTAATAC here?
Its binding signal is 0.274 E-score.

How did the binding signal turn out when CAGCAATA was run?
Its binding signal is 0.203 E-score.

How did the binding signal turn out when ATCTAAAC was run?
Its binding signal is 0.0603 E-score.

AGTTAAAC was tested. Which binding signal did it give?
The binding signal was 0.0755 E-score.

AACCAGTA was tested. Which binding signal did it give?
The binding signal was 0.278 E-score.

ATGTAGTC was tested. Which binding signal did it give?
Its binding signal is 0.156 E-score.

Which binding signal does the source give for GCAATTAC here?
Its binding signal is 0.13 E-score.

How did the binding signal turn out when GTTTTCAA was run?
The binding signal was -0.105 E-score.

For GAGCCTAC, which binding signal is on record?
Its binding signal is -0.193 E-score.

With ATTATTAA as the sequence, how does the binding signal read?
Its binding signal is 0.199 E-score.

How did the binding signal turn out when CGACTATA was run?
The binding signal was 0.122 E-score.

How did the binding signal turn out when CTTACTAC was run?
The binding signal was 0.171 E-score.

ATGAATCA was tested. Which binding signal did it give?
Its binding signal is -0.0987 E-score.

For GTATAAAC, which binding signal is on record?
Its binding signal is 0.137 E-score.

With ACCGCCGA as the sequence, how does the binding signal read?
The binding signal was -0.0492 E-score.

CTACTACA was tested. Which binding signal did it give?
Its binding signal is 0.366 E-score.

Which binding signal does the source give for TATAGATA here?
The binding signal was 0.368 E-score.

For CTAGTTCA, which binding signal is on record?
The binding signal was 0.0257 E-score.

AATTTCTA was tested. Which binding signal did it give?
Its binding signal is 0.355 E-score.

How did the binding signal turn out when CAATTTAG was run?
Its binding signal is 0.232 E-score.

With AGGTAGTG as the sequence, how does the binding signal read?
The binding signal was -0.0194 E-score.

How did the binding signal turn out when TACATATA was run?
The binding signal was 0.349 E-score.

How did the binding signal turn out when CTACTACC was run?
Its binding signal is 0.363 E-score.

Which binding signal does the source give for ACTTTCTA here?
Its binding signal is 0.386 E-score.

GGAAGTCA was tested. Which binding signal did it give?
Its binding signal is -0.092 E-score.

For AAGATATG, which binding signal is on record?
Its binding signal is 0.117 E-score.

How did the binding signal turn out when ACTACTTA was run?
The binding signal was 0.415 E-score.

TCAGGAGA was tested. Which binding signal did it give?
Its binding signal is -0.166 E-score.

How did the binding signal turn out when CGGCGGTA was run?
The binding signal was 0.123 E-score.

ACTGAAGG was tested. Which binding signal did it give?
The binding signal was -0.0541 E-score.

Which binding signal does the source give for TCTACTCA here?
The binding signal was 0.188 E-score.

For CTACTAAC, which binding signal is on record?
The binding signal was 0.223 E-score.

With ATAATACA as the sequence, how does the binding signal read?
Its binding signal is 0.242 E-score.

How did the binding signal turn out when ATAATTTC was run?
Its binding signal is 0.36 E-score.

Which binding signal does the source give for CTTTACTC here?
The binding signal was -0.199 E-score.

With TACAATAA as the sequence, how does the binding signal read?
Its binding signal is 0.108 E-score.

For GTTCAACA, which binding signal is on record?
Its binding signal is 0.0437 E-score.

How did the binding signal turn out when AACTATTA was run?
The binding signal was 0.444 E-score.

Which binding signal does the source give for AAAATATT here?
Its binding signal is 0.327 E-score.

For CAATAAAA, which binding signal is on record?
The binding signal was 0.239 E-score.

Which binding signal does the source give for GTACCAGA here?
The binding signal was 0.0231 E-score.

How did the binding signal turn out when ATAATATA was run?
Its binding signal is 0.435 E-score.

Which binding signal does the source give for GATGCAGC here?
Its binding signal is -0.0978 E-score.

ACAGTAGA was tested. Which binding signal did it give?
The binding signal was 0.364 E-score.

ATACAAAC was tested. Which binding signal did it give?
The binding signal was 0.371 E-score.

How did the binding signal turn out when CAATTTAA was run?
Its binding signal is 0.0656 E-score.

ATACTATC was tested. Which binding signal did it give?
Its binding signal is 0.359 E-score.

TCTTAAAA was tested. Which binding signal did it give?
Its binding signal is -0.0115 E-score.

Which binding signal does the source give for CATTCTAA here?
The binding signal was 0.12 E-score.

CGGTGCAG was tested. Which binding signal did it give?
The binding signal was -0.0983 E-score.

Which binding signal does the source give for TGTAGTAA here?
The binding signal was 0.286 E-score.

CATATTAC was tested. Which binding signal did it give?
The binding signal was 0.22 E-score.

Which binding signal does the source give for GTTGAATA here?
The binding signal was 0.173 E-score.

How did the binding signal turn out when CAAGAACC was run?
The binding signal was -0.0441 E-score.

How did the binding signal turn out when AGAGCCAA was run?
Its binding signal is -0.0861 E-score.

CAGATAGA was tested. Which binding signal did it give?
Its binding signal is 0.16 E-score.

ATGGTCAA was tested. Which binding signal did it give?
The binding signal was 0.137 E-score.

AGTATAAA was tested. Which binding signal did it give?
The binding signal was 0.289 E-score.

Which binding signal does the source give for TACAAATA here?
The binding signal was 0.359 E-score.

GAATAAAC was tested. Which binding signal did it give?
The binding signal was 0.0598 E-score.

How did the binding signal turn out when ACCACCAT was run?
Its binding signal is -0.0276 E-score.

AGTGCCGC was tested. Which binding signal did it give?
Its binding signal is -0.0284 E-score.

How did the binding signal turn out when AGAAATAC was run?
Its binding signal is 0.311 E-score.

For AGAGAATG, which binding signal is on record?
Its binding signal is 0.0921 E-score.

With AATTACTG as the sequence, how does the binding signal read?
Its binding signal is 0.253 E-score.

For GCAGATAA, which binding signal is on record?
Its binding signal is 0.127 E-score.

With AGGCCTAG as the sequence, how does the binding signal read?
The binding signal was 0.0496 E-score.

For AGATATTA, which binding signal is on record?
Its binding signal is 0.356 E-score.

For AAGTAAAC, which binding signal is on record?
Its binding signal is 0.116 E-score.

For CGCTTTGA, which binding signal is on record?
The binding signal was -0.0415 E-score.

Which binding signal does the source give for ACTGGGCT here?
The binding signal was -0.135 E-score.

Which binding signal does the source give for AAATTCTT here?
Its binding signal is 0.105 E-score.

How did the binding signal turn out when AACCATAA was run?
Its binding signal is 0.0116 E-score.

With GCGTCCGA as the sequence, how does the binding signal read?
The binding signal was -0.026 E-score.

For AACTAGAT, which binding signal is on record?
Its binding signal is 0.388 E-score.

With GTGACCGA as the sequence, how does the binding signal read?
Its binding signal is 0.048 E-score.

Which binding signal does the source give for ACTCGGTA here?
The binding signal was 0.286 E-score.

Which binding signal does the source give for GTAGTTTA here?
Its binding signal is 0.423 E-score.

How did the binding signal turn out when GCTAGTAA was run?
The binding signal was 0.286 E-score.

Which binding signal does the source give for TGAGGCAA here?
Its binding signal is -0.148 E-score.

For CCTAGTTA, which binding signal is on record?
The binding signal was 0.168 E-score.

Which binding signal does the source give for AGTAGTAC here?
The binding signal was 0.356 E-score.

With GAAAGTAA as the sequence, how does the binding signal read?
Its binding signal is 0.226 E-score.

How did the binding signal turn out when ATTAACTA was run?
The binding signal was 0.367 E-score.

GCTACCAC was tested. Which binding signal did it give?
The binding signal was 0.0411 E-score.

For AATATTAC, which binding signal is on record?
Its binding signal is 0.284 E-score.

How did the binding signal turn out when AAGATAAT was run?
The binding signal was 0.339 E-score.

For ACATCGAA, which binding signal is on record?
The binding signal was 0.0242 E-score.

With ACGCACCA as the sequence, how does the binding signal read?
The binding signal was -0.186 E-score.

How did the binding signal turn out when GCTATATA was run?
Its binding signal is 0.355 E-score.

For ATAAAGGC, which binding signal is on record?
Its binding signal is 0.052 E-score.

ATTTGTAA was tested. Which binding signal did it give?
The binding signal was 0.203 E-score.

GATAGCGA was tested. Which binding signal did it give?
The binding signal was 0.0913 E-score.
